Test results reported in publication PMC7862700, “An all-to-all approach to the identification of sequence-specific readers for epigenetic DNA modifications on cytosine”.

Columns and labels:
Assay in all cases: DAPPL (digital affinity profiling via proximity ligation, sequencing); 10 mM Tris-HCl pH 7.5, 50 mM NaCl, 1 mM DTT, 4% glycerol, room temperature, 30 min; GST-TFs on glutathione beads, 16-mer random dsDNA library, 0.1% formaldehyde crosslink after washing; high values mean tight binding
FLI1 = biological target: T1, FLI1 (Homo sapiens, UniProt Q01543 1-452); settings: protein: recombinant; tags: N-terminal GST; dsDNA, one strand shown
T1 sequence: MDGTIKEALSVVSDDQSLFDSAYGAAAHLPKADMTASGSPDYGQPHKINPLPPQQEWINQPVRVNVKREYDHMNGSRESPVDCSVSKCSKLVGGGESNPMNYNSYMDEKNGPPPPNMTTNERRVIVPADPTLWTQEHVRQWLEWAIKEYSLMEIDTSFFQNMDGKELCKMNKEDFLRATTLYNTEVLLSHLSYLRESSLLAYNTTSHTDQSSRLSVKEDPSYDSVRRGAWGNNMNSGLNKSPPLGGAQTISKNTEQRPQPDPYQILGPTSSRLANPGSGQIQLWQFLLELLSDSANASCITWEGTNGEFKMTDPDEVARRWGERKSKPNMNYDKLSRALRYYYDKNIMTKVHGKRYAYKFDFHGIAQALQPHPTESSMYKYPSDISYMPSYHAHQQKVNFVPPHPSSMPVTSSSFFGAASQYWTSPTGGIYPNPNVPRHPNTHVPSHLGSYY
Summary of the method: (§1)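 Each value of binding signal is a hexamer's read frequency for a factor divided by the same hexamer's frequency in the tag-only sample. Barcoded, bead-captured GST fusions of human transcription factors made in yeast were pooled with that sample and incubated with 200 nmole of a random double-stranded 16-mer DNA library in Tris/NaCl/DTT/glycerol buffer at room temperature for 30 min. Washing, 0.1% formaldehyde crosslinking, proximity ligation, PCR and Illumina NextSeq500 sequencing followed.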

ELK1 = biological target: T2, ELK1 (Homo sapiens, UniProt P19419 1-428); settings: protein: recombinant; tags: N-terminal GST; dsDNA, one strand shown
T2 sequence: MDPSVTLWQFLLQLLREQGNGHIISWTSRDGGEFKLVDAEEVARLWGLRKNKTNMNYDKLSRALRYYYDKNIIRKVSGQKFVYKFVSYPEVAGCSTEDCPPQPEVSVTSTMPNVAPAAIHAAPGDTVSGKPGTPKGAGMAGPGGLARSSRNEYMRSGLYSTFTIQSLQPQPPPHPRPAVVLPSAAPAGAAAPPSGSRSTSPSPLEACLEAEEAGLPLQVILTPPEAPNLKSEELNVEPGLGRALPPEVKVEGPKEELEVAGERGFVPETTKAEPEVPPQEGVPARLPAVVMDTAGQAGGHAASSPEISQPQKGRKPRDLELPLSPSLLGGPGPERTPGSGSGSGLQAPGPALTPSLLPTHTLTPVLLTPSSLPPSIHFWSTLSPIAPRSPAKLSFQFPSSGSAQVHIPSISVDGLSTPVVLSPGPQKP
Summary of the method: as §1

GABPA = biological target: T3, GABPA (Homo sapiens, UniProt Q06546 1-454); settings: protein: recombinant; tags: N-terminal GST; dsDNA, one strand shown
T3 sequence: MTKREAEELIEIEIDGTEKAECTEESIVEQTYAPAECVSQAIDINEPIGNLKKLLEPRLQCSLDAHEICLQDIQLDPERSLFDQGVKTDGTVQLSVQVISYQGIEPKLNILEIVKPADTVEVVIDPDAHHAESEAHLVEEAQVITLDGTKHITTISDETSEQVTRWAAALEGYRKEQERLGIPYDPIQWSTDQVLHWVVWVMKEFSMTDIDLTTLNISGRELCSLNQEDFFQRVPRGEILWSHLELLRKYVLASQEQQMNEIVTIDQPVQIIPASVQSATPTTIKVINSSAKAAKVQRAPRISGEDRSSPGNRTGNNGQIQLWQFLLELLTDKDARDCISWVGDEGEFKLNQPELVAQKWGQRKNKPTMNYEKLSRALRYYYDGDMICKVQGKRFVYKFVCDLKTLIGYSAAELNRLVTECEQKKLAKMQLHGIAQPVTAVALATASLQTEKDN
Summary of the method: as §1

ERG = biological target: T4, ERG (Homo sapiens, UniProt P11308 1-479); settings: protein: recombinant; tags: N-terminal GST; dsDNA, one strand shown
T4 sequence: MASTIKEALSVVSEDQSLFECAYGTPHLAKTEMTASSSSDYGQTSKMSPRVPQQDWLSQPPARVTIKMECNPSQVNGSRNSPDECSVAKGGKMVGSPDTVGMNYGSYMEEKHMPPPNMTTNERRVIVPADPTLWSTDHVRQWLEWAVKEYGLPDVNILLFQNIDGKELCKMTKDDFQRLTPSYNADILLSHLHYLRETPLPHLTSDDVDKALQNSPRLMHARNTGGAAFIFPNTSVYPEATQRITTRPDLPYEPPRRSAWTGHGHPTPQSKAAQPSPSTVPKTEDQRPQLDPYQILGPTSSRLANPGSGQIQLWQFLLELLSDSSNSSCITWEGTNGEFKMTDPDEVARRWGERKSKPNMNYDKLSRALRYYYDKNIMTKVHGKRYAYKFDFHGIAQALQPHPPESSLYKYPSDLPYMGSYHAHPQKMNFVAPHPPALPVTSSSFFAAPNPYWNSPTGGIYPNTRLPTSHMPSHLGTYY
Summary of the method: as §1

ELF1 = ELF1 (Homo sapiens, UniProt P32519 1-619); settings: protein: recombinant; tags: N-terminal GST; dsDNA, one strand shown
ELF1, sequence (P32519 whole entry): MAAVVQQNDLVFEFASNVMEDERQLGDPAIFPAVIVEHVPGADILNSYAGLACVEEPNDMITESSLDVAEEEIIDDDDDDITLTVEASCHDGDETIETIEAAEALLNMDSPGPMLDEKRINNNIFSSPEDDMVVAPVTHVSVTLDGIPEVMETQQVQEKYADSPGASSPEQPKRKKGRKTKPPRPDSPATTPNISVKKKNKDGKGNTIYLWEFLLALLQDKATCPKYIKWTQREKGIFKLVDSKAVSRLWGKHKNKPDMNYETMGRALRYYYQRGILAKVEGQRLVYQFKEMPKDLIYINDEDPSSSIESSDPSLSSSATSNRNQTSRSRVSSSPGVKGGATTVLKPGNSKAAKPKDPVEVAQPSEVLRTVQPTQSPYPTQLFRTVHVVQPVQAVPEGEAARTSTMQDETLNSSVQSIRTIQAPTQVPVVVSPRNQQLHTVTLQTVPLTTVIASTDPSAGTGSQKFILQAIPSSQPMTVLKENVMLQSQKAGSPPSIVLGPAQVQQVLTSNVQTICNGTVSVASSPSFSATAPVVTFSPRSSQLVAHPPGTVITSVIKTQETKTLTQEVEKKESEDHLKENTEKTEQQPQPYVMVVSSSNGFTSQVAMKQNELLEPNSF
Summary of the method: as §1

EHF = biological target: T5, EHF (Homo sapiens, UniProt Q9NZC4 1-300); settings: protein: recombinant; tags: N-terminal GST; dsDNA, one strand shown
T5 sequence: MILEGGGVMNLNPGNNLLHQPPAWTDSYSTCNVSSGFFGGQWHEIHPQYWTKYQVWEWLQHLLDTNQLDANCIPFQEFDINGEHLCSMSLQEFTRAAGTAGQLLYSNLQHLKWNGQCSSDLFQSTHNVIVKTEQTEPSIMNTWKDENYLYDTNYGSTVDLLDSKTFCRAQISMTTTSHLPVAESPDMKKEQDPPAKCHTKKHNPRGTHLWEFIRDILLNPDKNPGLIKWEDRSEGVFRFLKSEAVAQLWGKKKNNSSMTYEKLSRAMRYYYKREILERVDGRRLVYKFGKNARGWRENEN
Summary of the method: as §1

SPI1 = SPI1 (Homo sapiens, UniProt P17947 1-270); settings: protein: recombinant; tags: N-terminal GST; dsDNA, one strand shown
Summary of the method: as §1

SPIB = SPIB (Homo sapiens, UniProt Q01892 1-262); settings: protein: recombinant; tags: N-terminal GST; dsDNA, one strand shown
SPIB, sequence (Q01892 whole entry): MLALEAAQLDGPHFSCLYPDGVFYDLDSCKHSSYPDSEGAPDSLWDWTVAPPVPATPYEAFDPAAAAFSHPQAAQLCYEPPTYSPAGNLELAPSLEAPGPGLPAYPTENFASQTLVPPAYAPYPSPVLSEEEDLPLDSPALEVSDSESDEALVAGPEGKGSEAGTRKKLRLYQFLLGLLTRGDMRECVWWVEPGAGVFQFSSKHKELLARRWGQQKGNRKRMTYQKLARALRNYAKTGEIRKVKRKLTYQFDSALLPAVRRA
Summary of the method: as §1

ELK3 = biological target: T6, ELK3 (Homo sapiens, UniProt P41970 1-407); settings: protein: recombinant; tags: N-terminal GST; dsDNA, one strand shown
T6 sequence: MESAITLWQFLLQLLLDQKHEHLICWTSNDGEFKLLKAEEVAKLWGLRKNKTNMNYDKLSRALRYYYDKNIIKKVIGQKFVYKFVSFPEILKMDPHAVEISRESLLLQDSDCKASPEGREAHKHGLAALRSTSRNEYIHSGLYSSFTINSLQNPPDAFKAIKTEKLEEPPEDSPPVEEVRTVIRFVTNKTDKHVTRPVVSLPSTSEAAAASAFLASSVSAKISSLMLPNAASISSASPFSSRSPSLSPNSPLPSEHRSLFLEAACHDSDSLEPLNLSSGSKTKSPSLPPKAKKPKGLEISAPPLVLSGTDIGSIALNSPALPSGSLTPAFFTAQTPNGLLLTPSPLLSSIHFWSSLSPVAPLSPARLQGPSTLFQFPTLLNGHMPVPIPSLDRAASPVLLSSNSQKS
Summary of the method: as §1

FEV = biological target: T7, FEV (Homo sapiens, UniProt Q99581 1-238); settings: protein: recombinant; tags: N-terminal GST; dsDNA, one strand shown
T7 sequence: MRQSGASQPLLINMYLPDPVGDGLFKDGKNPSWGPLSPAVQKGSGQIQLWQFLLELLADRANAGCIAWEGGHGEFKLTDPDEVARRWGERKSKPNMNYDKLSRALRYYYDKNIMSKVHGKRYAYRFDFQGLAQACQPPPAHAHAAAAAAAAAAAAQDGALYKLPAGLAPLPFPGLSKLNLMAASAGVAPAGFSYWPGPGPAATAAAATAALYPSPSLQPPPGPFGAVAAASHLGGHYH
Summary of the method: as §1

ETV5 = ETV5 (Homo sapiens, UniProt P41161 1-510); settings: protein: recombinant; tags: N-terminal GST; dsDNA, one strand shown
ETV5, sequence (P41161 whole entry): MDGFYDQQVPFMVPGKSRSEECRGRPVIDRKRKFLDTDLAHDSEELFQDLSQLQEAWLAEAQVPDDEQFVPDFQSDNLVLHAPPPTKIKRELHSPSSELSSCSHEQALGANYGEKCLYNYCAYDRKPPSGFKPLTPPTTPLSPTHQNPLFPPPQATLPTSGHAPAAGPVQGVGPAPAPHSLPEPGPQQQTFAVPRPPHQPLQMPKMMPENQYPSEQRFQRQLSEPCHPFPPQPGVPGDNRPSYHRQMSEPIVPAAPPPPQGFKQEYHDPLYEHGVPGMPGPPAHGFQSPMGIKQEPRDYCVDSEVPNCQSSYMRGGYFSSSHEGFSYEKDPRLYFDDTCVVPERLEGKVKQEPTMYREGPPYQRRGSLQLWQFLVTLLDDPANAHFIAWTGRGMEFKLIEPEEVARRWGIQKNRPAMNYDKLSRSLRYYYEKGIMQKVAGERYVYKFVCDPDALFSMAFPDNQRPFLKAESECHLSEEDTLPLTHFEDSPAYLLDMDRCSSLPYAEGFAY
Summary of the method: as §1

HSF1 = HSF1 (Homo sapiens, UniProt Q00613 1-529); settings: protein: recombinant; tags: N-terminal GST; chain copies: 3; dsDNA, one strand shown
HSF1, sequence (Q00613 whole entry): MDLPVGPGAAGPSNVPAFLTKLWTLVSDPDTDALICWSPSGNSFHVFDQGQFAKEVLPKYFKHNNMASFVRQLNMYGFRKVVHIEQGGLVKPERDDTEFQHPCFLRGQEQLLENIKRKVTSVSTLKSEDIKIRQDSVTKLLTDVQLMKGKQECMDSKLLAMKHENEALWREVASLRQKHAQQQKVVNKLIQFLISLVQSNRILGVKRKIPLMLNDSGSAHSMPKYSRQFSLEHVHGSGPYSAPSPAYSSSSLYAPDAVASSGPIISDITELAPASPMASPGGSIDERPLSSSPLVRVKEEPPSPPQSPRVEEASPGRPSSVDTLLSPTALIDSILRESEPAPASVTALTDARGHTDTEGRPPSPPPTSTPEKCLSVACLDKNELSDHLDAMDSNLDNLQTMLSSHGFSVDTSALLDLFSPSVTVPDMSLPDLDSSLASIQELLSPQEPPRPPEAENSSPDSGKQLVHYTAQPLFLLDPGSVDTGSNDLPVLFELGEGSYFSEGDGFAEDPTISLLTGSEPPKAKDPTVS
Summary of the method: as §1

SPIC = biological target: T8, SPIC (Homo sapiens, UniProt Q8N5J4 1-248); settings: protein: recombinant; tags: N-terminal GST; dsDNA, one strand shown
T8 sequence: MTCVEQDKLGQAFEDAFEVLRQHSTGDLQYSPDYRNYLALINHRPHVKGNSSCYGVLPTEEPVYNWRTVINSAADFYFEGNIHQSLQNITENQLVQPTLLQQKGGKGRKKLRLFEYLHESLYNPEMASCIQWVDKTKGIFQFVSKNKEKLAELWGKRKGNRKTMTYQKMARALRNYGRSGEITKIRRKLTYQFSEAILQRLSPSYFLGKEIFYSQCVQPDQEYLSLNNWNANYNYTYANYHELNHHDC
Summary of the method: as §1

ELF4 = ELF4 (Homo sapiens, UniProt Q99607 1-663); settings: protein: recombinant; tags: N-terminal GST; dsDNA, one strand shown
ELF4, sequence (Q99607 whole entry): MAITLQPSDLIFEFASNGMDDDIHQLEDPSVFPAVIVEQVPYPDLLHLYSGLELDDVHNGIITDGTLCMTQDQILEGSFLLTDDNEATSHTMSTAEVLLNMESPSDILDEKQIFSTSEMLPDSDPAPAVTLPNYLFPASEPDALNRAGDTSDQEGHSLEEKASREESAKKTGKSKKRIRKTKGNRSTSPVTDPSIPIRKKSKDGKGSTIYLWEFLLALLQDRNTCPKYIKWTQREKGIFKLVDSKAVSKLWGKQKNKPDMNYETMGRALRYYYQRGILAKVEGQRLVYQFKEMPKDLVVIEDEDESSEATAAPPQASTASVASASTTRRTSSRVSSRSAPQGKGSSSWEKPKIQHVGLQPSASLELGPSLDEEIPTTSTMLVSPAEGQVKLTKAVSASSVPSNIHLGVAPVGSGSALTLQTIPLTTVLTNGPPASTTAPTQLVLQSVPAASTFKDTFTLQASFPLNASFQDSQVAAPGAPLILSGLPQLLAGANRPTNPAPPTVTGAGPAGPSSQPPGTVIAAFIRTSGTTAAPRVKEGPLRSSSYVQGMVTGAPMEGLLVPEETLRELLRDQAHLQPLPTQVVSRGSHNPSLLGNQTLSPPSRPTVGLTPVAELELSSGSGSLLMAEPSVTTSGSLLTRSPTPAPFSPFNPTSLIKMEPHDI
Summary of the method: as §1

ELK4 = biological target: T9, ELK4 (Homo sapiens, UniProt P28324-2 1-405); settings: protein: recombinant; tags: N-terminal GST; dsDNA, one strand shown
T9 sequence: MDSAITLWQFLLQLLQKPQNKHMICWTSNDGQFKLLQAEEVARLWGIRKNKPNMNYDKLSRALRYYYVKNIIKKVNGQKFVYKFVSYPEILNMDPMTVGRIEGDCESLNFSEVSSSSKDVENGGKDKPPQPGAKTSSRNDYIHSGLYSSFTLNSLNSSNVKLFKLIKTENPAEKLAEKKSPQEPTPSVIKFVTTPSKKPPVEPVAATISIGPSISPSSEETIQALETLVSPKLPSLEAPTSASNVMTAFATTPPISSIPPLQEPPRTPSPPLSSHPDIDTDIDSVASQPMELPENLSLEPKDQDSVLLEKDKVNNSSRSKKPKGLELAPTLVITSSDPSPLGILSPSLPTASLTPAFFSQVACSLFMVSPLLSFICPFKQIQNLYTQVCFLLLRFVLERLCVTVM
Summary of the method: as §1

ETV2 = biological target: T10, ETV2 (Homo sapiens, UniProt O00321 1-342); settings: protein: recombinant; tags: N-terminal GST; dsDNA, one strand shown
T10 sequence: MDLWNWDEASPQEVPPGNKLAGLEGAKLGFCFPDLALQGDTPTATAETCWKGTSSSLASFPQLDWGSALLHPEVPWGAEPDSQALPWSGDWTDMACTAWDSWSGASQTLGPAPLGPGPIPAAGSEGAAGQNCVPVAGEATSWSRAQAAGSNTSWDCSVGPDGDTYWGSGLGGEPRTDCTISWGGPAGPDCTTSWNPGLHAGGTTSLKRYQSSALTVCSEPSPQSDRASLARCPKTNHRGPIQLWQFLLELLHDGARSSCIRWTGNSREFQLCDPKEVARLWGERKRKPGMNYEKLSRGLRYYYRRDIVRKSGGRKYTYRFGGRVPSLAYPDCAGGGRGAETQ
Summary of the method: as §1

ELF3 = biological target: T11, ELF3 (Homo sapiens, UniProt P78545 1-371); settings: protein: recombinant; tags: N-terminal GST; dsDNA, one strand shown
T11 sequence: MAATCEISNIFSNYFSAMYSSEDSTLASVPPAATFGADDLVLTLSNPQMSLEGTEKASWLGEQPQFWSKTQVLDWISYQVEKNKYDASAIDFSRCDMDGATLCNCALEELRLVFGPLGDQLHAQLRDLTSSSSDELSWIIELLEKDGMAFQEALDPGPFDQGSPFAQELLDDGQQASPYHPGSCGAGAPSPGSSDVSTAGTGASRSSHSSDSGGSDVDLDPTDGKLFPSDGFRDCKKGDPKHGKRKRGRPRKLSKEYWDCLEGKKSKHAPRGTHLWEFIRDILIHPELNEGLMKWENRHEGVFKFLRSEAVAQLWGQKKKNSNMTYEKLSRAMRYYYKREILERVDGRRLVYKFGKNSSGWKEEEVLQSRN
Summary of the method: as §1

CRX = CRX (Homo sapiens, UniProt O43186 1-299); settings: protein: recombinant; tags: N-terminal GST; dsDNA, one strand shown
CRX, sequence (O43186 whole entry): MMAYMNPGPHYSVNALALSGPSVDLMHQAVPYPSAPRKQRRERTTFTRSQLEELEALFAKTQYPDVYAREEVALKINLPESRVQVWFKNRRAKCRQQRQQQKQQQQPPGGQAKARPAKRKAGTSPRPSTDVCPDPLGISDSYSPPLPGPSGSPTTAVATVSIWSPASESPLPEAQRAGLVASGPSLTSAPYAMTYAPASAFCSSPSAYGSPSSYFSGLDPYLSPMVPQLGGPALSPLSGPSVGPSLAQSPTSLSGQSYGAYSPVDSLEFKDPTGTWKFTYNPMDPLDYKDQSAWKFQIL
Summary of the method: as §1

ETV1 = ETV1 (Homo sapiens, UniProt P50549 1-477); settings: protein: recombinant; tags: N-terminal GST; dsDNA, one strand shown
ETV1, sequence (P50549 whole entry): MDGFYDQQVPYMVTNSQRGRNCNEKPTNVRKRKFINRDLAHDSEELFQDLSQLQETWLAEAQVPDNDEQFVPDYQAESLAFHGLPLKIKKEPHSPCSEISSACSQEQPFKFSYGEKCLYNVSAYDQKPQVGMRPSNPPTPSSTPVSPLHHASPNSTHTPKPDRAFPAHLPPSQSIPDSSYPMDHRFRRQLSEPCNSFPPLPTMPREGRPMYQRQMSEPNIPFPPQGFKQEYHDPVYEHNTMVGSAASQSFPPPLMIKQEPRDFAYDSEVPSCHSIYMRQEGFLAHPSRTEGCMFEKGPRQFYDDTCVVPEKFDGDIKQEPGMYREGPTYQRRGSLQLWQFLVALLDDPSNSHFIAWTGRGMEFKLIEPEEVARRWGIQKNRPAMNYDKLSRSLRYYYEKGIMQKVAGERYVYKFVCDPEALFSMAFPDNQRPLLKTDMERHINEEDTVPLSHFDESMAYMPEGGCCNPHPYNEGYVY
Summary of the method: as §1

Q: How did the binding signal (FLI1) turn out when CCATTA was run?
A: 1.08 fold enrichment (6-mer frequency, TF over GST control)

Q: What about the binding signal (ELK1) of the same sequence?
A: 1.05 fold enrichment (6-mer frequency, TF over GST control)

Q: And the binding signal (GABPA)?
A: 1.11 fold enrichment (6-mer frequency, TF over GST control)

Q: What about the binding signal (ERG) of the same sequence?
A: 1.1 fold enrichment (6-mer frequency, TF over GST control)

Q: What about the binding signal (ELF1) of the same sequence?
A: 1.14 fold enrichment (6-mer frequency, TF over GST control)

Q: And the binding signal (EHF)?
A: 1.06 fold enrichment (6-mer frequency, TF over GST control)

Q: What about the binding signal (SPI1) of the same sequence?
A: 1.17 fold enrichment (6-mer frequency, TF over GST control)

Q: What about the binding signal (SPIB) of the same sequence?
A: 1.23 fold enrichment (6-mer frequency, TF over GST control)

Q: What about the binding signal (ELK3) of the same sequence?
A: 1.09 fold enrichment (6-mer frequency, TF over GST control)

Q: What about the binding signal (FEV) of the same sequence?
A: 1.07 fold enrichment (6-mer frequency, TF over GST control)

Q: What about the binding signal (ETV5) of the same sequence?
A: 1.06 fold enrichment (6-mer frequency, TF over GST control)

Q: And the binding signal (HSF1)?
A: 1.11 fold enrichment (6-mer frequency, TF over GST control)

Q: And the binding signal (SPIC)?
A: 1.16 fold enrichment (6-mer frequency, TF over GST control)

Q: What about the binding signal (ELF4) of the same sequence?
A: 1.12 fold enrichment (6-mer frequency, TF over GST control)

Q: And the binding signal (ELK4)?
A: 1.24 fold enrichment (6-mer frequency, TF over GST control)

Q: What about the binding signal (ETV2) of the same sequence?
A: 1.15 fold enrichment (6-mer frequency, TF over GST control)

Q: What about the binding signal (ELF3) of the same sequence?
A: 1.21 fold enrichment (6-mer frequency, TF over GST control)

Q: What about the binding signal (CRX) of the same sequence?
A: 1.32 fold enrichment (6-mer frequency, TF over GST control)

Q: What about the binding signal (ETV1) of the same sequence?
A: 1.16 fold enrichment (6-mer frequency, TF over GST control)
